Assay [1] can be described thus: CCTE_Shafer_MEA_dev_firing_rate_mean: CCTE's Neural Network Formation Assay for Mean Firing Rate, Shafer Lab (AID 2284031).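 Note: curve fitted for loss of firing so AC50 reflects decreased mean firing rate.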 The procedure, abridged: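 Spike frequency (spikes/recording length, averaged over active electrodes) was recorded on days 5, 7, 9 and 12 and collapsed to AUC; rat cortical cultures received compound continuously over 12 days of network development.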

Assay [2] can be described thus: CCTE_Shafer_MEA_dev_per_burst_spike_percent: CCTE's Neural Network Formation Assay for Percent of Spikes in a Burst, Shafer Lab (AID 2284032).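 Note: fitted as a decrease in burst spike percentage below DMSO baseline.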 The procedure, abridged:
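Value is trapezoidal AUC over recordings on days 5, 7, 9 and 12 of the well-mean fraction of spikes falling in single-electrode bursts; rat cortical cultures exposed continuously from plating, treatment renewed DIV 5 and 9, fitted downward against DMSO.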

A short description of assay [3]: CCTE_Shafer_MEA_dev_active_electrodes_number: CCTE's Neural Network Formation Assay for Number of Active Electrodes, Shafer Lab (AID 2284040; active = hit-call score of the fitted dose curve at least 0.9, where 1 is the maximum;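 note: potency for loss of active electrodes versus DMSO so lower counts are hits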). The procedure, abridged:
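Counts electrodes per well firing at least 5 spikes/min, recorded on days 5, 7, 9 and 12 in rat cortical cultures dosed continuously from plating (treatment refreshed DIV 5, 9). Value is the area under the curve over recordings, fitted downward relative to DMSO.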

The nature of assay [4]: CCTE_Shafer_MEA_dev_burst_rate: CCTE's Neural Network Formation Assay for Burst Rate, Shafer Lab (AID 2284042).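 Note: potency for loss of burst rate below DMSO control.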 An outline of the steps:
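Developmental network assay measuring how 12-day exposure of rat cortical neuron cultures alters bursting on extracellular MEA recordings. Values are AUC of well-mean burst rate across four recording days, relative to DMSO vehicle.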

The nature of assay [5]: CCTE_Shafer_MEA_dev_bursting_electrodes_number: CCTE's Neural Network Formation Assay for Number of Bursting Electrodes, Shafer Lab (AID 2284043; active = hit-call score of the fitted dose curve at least 0.9, where 1 is the maximum;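 note: potency is for loss of bursting electrodes relative to DMSO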). An outline of the steps:
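Number of electrodes reaching ≥1 burst every 2 min was recorded at DIV 5, 7, 9 and 12 and collapsed as trapezoidal area under the curve. Cultures were rat cortical neurons on MEA plates, dosed continuously from plating with medium and treatment refreshed on DIV 5 and 9.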

Assay [6] in a line: CCTE_Shafer_MEA_dev_burst_duration_mean: CCTE's Neural Network Formation Assay for Mean Burst Duration, Shafer Lab (AID 2284045).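 Note: curve fitted for loss meaning shorter burst duration than DMSO.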 An outline of the steps:
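Mean single-electrode burst duration (first to last spike), averaged over bursting electrodes per well, then integrated as area-under-curve across recordings at days 5, 7, 9 and 12. Rat cortical cultures on MEAs, compound present from plating, refreshed at feeds.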

The nature of assay [7]: CCTE_Shafer_MEA_dev_interburst_interval_mean: CCTE's Neural Network Formation Assay for Mean Interburst Interval, Shafer Lab (AID 2284046).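 Note: well-mean interburst interval of bursting electrodes as AUC over four recording days; curve fitted for decrease in interburst interval relative to DMSO.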 The procedure, abridged: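 Network formation assay in primary rat cortical cultures, exposed from DIV 0 to 12. Mean interburst interval per well, integrated as AUC over four recordings.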
Assay [8] can be described thus: CCTE_Shafer_MEA_dev_inter_network_spike_interval_mean: CCTE's Neural Network Formation Assay for Mean Inter-network Spike Interval, Shafer Lab (AID 2284047). An outline of the steps: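 Compound was given at plating to primary rat cortical neurons and renewed with full medium changes on DIV 5 and 9. Extracellular activity was recorded on days 5, 7, 9, 12; AUC values were fitted for loss relative to DMSO control.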

The nature of assay [9]: CCTE_Shafer_MEA_dev_network_spike_number: CCTE's Neural Network Formation Assay for Number of Network Spikes, Shafer Lab (AID 2284048).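 Note: synchronized bursts across electrodes counted on days 5 7 9 12 and integrated as AUC; fit as a loss of signal meaning fewer network spikes than DMSO.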 An outline of the steps: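 Number of network spikes (coordinated firing across electrodes) recorded on days 5, 7, 9 and 12 and summarised as area under the curve. Rat cortical cultures on MEA, continuous compound exposure with full medium/treatment exchange at DIV 5 and 9.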

The nature of assay [10]: CCTE_Shafer_MEA_dev_network_spike_peak: CCTE's Neural Network Formation Assay for Mean Number of Electrodes in Network Spike, Shafer Lab (AID 2284049).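 Note: fitted for loss of signal meaning fewer electrodes in network spikes than DMSO.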 The procedure, abridged: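 Rat cortical primary culture, 1.5 x 10^5 cells/well, 48-well MEA (16 electrodes/well). Dosing day 0 through DIV 12, full media/compound exchange DIV 5, 9. AxIS adaptive spike detection; AUC over days 5/7/9/12; loss-of-signal vs DMSO.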

Assay [11] can be described thus: CCTE_Shafer_MEA_dev_spike_duration_mean: CCTE's Neural Network Formation Assay for Mean Spike Duration, Shafer Lab (AID 2284051).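 Note: mean network spike duration pooled as area under curve over DIV 5 to 12 recordings; potency for a decrease in mean network spike duration versus DMSO.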 An outline of the steps:
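With DMSO as baseline, loss of mean network spike duration was scored from extracellular recordings of rat cortical neurons on MEA plates. Exposure spanned plating to DIV 12; the four recording days were collapsed into one AUC value.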

Assay [12] in a line: CCTE_Shafer_MEA_dev_network_spike_duration_std: CCTE's Neural Network Formation Assay for Standard Deviation of Network Spike Duration, Shafer Lab (AID 2284052).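 Note: hits are decreases in network spike duration SD versus DMSO vehicle.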 The procedure, abridged:
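Developing networks of rat cortical neurons were exposed over twelve days in vitro on 48-well MEA plates. Trapezoidal AUC of recordings (DIV 5–12) was analysed for signal loss relative to DMSO vehicle.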

Assay [13] can be described thus: CCTE_Shafer_MEA_dev_per_network_spike_spike_number_mean: CCTE's Neural Network Formation Assay for Mean Number of Spikes in a Network Spike, Shafer Lab (AID 2284053). The procedure, abridged:
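First, rat cortical cells (1.5 x 10^5/well) were seeded onto MEA wells; second, dosing began at plating and was refreshed on DIV 5 and 9; finally, network-spike spike counts across DIV 5–12 were summarized as AUC.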

The nature of assay [14]: CCTE_Shafer_MEA_dev_per_network_spike_spike_percent: CCTE's Neural Network Formation Assay for Percent of Spikes in a Network Spike, Shafer Lab (AID 2284054). The procedure, abridged:
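Metric: fraction of spikes falling in a 0.05 s window at network-spike peaks. Recordings were made on days 5, 7, 9 and 12 and collapsed by trapezoidal AUC. Cultures were rat cortical neurons on MEA plates, dosed continuously from plating, re-dosed at media changes.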

The nature of assay [15]: CCTE_Shafer_MEA_dev_LDH: CCTE's Lactate Dehydrogenase Assay for Cytotoxicity in the Neural Network Formation Assay, Shafer Lab (AID 2284068; active = hit-call score of the fitted dose curve at least 0.9, where 1 is the maximum;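 note: exposure for twelve days from plating with re-dosing on DIV 5 and 9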). The procedure, abridged: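 Developing rat cortical networks on MEA plates are exposed to compound for 12 days from plating. LDH activity is measured spectrophotometrically, with DMSO as baseline.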
Assay [16] is described as follows: CCTE_Shafer_MEA_dev_AB: CCTE's Alamar Blue Assay for Cytotoxicity in the Neural Network Formation Assay, Shafer Lab (AID 2284083; active = hit-call score of the fitted dose curve at least 0.9, where 1 is the maximum;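 note: resazurin reduction fluorescence as viability of cultured neurons; twelve days of exposure from plating with re-dosing on DIV 5 and 9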). An outline of the steps:
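Cytotoxicity companion to the developmental MEA: primary rat cortical neurons, 12-day exposure starting day 0, compound refreshed DIV 5 and 9; resazurin fluorescence, fitted against DMSO vehicle.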
For orientation: Resazurin is reduced to fluorescent resorufin, in cell work by metabolically active cells.

The nature of assay [17]: CCTE_Shafer_MEA_dev_mutual_information_norm: CCTE's Neural Network Formation Assay for Mutual Information Normalization, Shafer Lab (AID 2284091).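 Note: mutual information between electrodes summarised as area under curve across four recording days; potency is for a decrease in mutual information relative to DMSO.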 An outline of the steps:
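Shared information across electrodes, tracked on days 5, 7, 9 and 12 of network development and collapsed as trapezoidal area under the curve. Rat cortical cultures were treated continuously from plating, with treatment renewed at feeds on DIV 5 and 9; DMSO baseline, negative-direction fit.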

Assay [18] can be described thus: IUF_NPC1a_proliferation_area_72hr: Leibniz Research Institute for Environmental Medicine (IUF) 72-hour Neural Progenitor Cell Proliferation Area Assay (NPC1a) (AID 2284208). An outline of the steps: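 Proliferation read as increase in sphere area by phase-contrast imaging over 72 h continuous compound exposure (no renewal) of hNPC spheres grown with EGF/FGF at 37C, 5% CO2. Growth-factor withdrawal served as positive control; DMSO as baseline.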

The nature of assay [19]: IUF_NPC1_viability_72hr: Viability Assessment at 72 hours in the Leibniz Research Institute for Environmental Medicine (IUF) Neural Progenitor Cell Proliferation Assay (NPC1) (AID 2284209). An outline of the steps:
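Viability was measured by resazurin-to-resorufin fluorescence (alamar blue) after 72 h of continuous exposure without compound renewal. Each well held one hNPC sphere (gestational week 16-19 fetal cortex, 0.25-0.35 mm) cultured in EGF/FGF proliferation medium at 37C and pH 7.2-7.6.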

Assay [20] can be described thus: CCTE_Mundy_HCI_Cortical_Synap_Neur_Matur_NeuriteSpotCountPerNeuriteLength: CCTE's Synaptogenesis and Neurite Maturation Assay in rat cortical cells for Neurite Spot Count per Neurite Length, Mundy Lab (AID 2284210). The procedure, abridged: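 Synaptophysin spots per unit neurite length, measured by automated imaging of MAP2/synaptophysin/Hoechst-stained neurons. Cultures from rat cortex received chemical at DIV 7 with media change through DIV 12; glial growth arrested by AraC at DIV 5; DMSO baseline.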

The nature of assay [21]: CCTE_Mundy_HCI_Cortical_Synap_Neur_Matur_BPCount: CCTE's Synaptogenesis and Neurite Maturation Assay in rat cortical cells for Branch Point Count, Mundy Lab (AID 2284211). An outline of the steps:
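HCI read-out of branch points from MAP2/synaptophysin/Hoechst immunofluorescence; rat cortical cultures, AraC DIV 5, dosing DIV 7, fixed DIV 12; fit in positive direction vs DMSO baseline.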

A short description of assay [22]: CCTE_Mundy_HCI_Cortical_NOG_NeuriteCount: CCTE's Neurite Outgrowth Assay in rat cortical cells for Neurite Count, Mundy Lab (AID 2284212).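 Note: cells fixed about two days after chemical exposure began.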 An outline of the steps: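 Rat cortical primary cells; compound added 2 h post-plating, 1/10 dilution of working solution. Anti-betaIII-tubulin/AF488 ICC; ArrayScan neurite count vs DMSO.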
Assay [23] in a line: CCTE_Mundy_HCI_Cortical_NOG_NeuriteLength: CCTE's Neurite Outgrowth Assay in rat cortical cells for Neurite Length, Mundy Lab (AID 2284213). The procedure, abridged: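 First, rat primary cortical cells were plated and, 2 h later, given test chemical as a 1/10 dilution. Finally, βIII-tubulin immunostaining enabled automated imaging of neurite length.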

Results filed as inconclusive are left out. Activity calls are given as the source filed them. Rule for the calls, unless noted: active = hit-call score of the fitted dose curve at least 0.9, where 1 is the maximum; inactive = score below 0.9.

By AC50 is commonly meant the concentration at which the activity in the assay is half-maximal.

In the case of `CCOP(=O)(OCC)OC(Cl)C(Cl)(Cl)Cl` (stereo not drawn), the AC50 in assay [1] is 1640 nM (active); in assay [2], 1320 nM (active); in [3], 2520 nM (active); in assay [4], 945 nM (active); in assay [5] it was 1100 nM (active); in assay [6], 1220 nM (active). Besides, the concentration at half-maximal activity (AC50) in assay [7] was 3570 nM (active); in [9] it was 833 nM (active); in [10] it was 2290 nM (active); in assay [11], 1390 nM (active); in assay [12], 602 nM (active); in [13] it was 1920 nM (active). For the same compound, the AC50 is 2250 nM (active) in assay [14]; 825 nM (active) in assay [15]; 2240 nM (active) in assay [16]; 797 nM (active) in assay [17]; 49600 nM (active) in assay [20]; 79500 nM (active) in assay [21]. For the same compound, the compound was classed as inactive in [8], in assay [18], in [19], in assay [22] and in assay [23].
